# In the library only some 3.5% were active in any assay of this set; here they are far more common.
# LEDGF integ inh: blockers of LEDGF/p75-dependent integrase strand transfer – biochemical, TR-FRET, high throughput, primary screen. inhibition, % at 3.7 µM. AID 743269, 2014. HIV-1 integrase (with human LEDGF/p75). 370,000 compounds, 0.64% hits. TR-FRET IN-LEDGF/p75 DNA integration, Eu/Cy5;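 active = inhibition above the screen-wide mean plus 3 SD, cut at about 13% in these data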;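 note: signal is the Cy5 over europium emission ratio at 671 and 618 nm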
# DNMT1 block: human DNMT1 methyltransferase inhibitors, primary screen, biochemical, molecular beacon, fluorescence, HinP1I cleavage, uHTS; DNA (cytosine-5)-methyltransferase 1 (Homo sapiens), P26358; inhibition (reported as % activation of signal), % at 10 µM; 360,000 compounds, 0.83% hits; AID 588458, 2011; in the data active = inhibition above about 50%
# UHRF1 MBD2 ctr: UHRF1 methylated DNA binding inhibitors, primary screen, counter-screen for MBD2 inhibitor project, biochemical, TR-FRET, human UHRF1, single concentration; E3 ubiquitin-protein ligase UHRF1 (Homo sapiens), Q96T88; UHRF1 binding to methylated oligo; inhibition, % at 4.4 µM; 370,000 compounds, 0.75% hits; in the data active = inhibition above about 21%;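 note: UHRF1 SRA domain binding a hemimethylated CpG hairpin DNA probe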
# rCAG binder: binders of r(CAG) RNA repeats, primary screen, biochemical, fluorescence. r(CAG) RNA repeat, TO-PRO-1 dye displacement fluorescence. inhibition, % at 3 µM. 370,000 compounds, 1.3% hits;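 active = inhibition above the plate cutoff, the mean of all test compounds on that plate plus 3 SD, cut at about 35% in these data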;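 note: higher means more dye released from RNA so lower well fluorescence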
# MBD2 DNA inh: inhibitors of MBD2 binding to methylated DNA, primary screen, biochemical, TR-FRET, DNA-binding domain, human; AID 686964, 2013; MBD2 binding to methylated oligonucleotide; inhibition, % at 4.4 µM; 370,000 compounds, 0.31% hits; in the data active = inhibition above about 13%
# PG9 Ab binder: binders of HIV-1 gp120 antibody PG9, primary screen, biochemical, TR-FRET; HIV-1 gp120 / PG9 antibody interaction; TR-FRET gp120-PG9 antibody binding; inhibition, % at 6.7 µM; 360,000 compounds, 0.43% hits; AID 624416, 2012; in the data active = inhibition above about 8.5%
# A number is an active result; . = inactive; / = no result given.
SMILES,LEDGF integ inh,DNMT1 block,UHRF1 MBD2 ctr,rCAG binder,MBD2 DNA inh,PG9 Ab binder
CC(C)c1ccc(S(=O)(=O)/N=C2\C=C(NS(=O)(=O)c3ccccc3)C(=O)c3ccccc32)cc1,25,.,.,68,.,.
O=C(CCc1nc2ccccc2c(=O)[nH]1)Nc1ccc(F)cc1,.,.,.,.,.,.
COc1ccc(-n2c(SCC(=O)Nc3ccccc3-c3ccccc3)nnc2-c2ccccn2)cc1,.,/,.,.,.,/
Cc1cc(C(=O)COC(=O)c2cccc(O)c2)c(C)n1C1CC1,.,.,27,.,.,.
Cc1ccc(/C=C2/C(=O)ON=C2c2ccccc2)o1,.,.,.,39,.,.
CCCCCCCCCCCC(=O)N/N=C/c1ccco1,.,.,27,.,.,.
CCC(=O)N(Cc1cc(=O)[nH]c2ccccc12)c1ccccc1C,.,.,38,.,.,.
COC(=O)C1CN(Cc2cn(Cc3ccc(F)cc3)nn2)CCS(=O)(=O)N1Cc1ccc(OC)cc1 (stereo not given),.,/,.,.,.,/
COc1ccc(-c2cccc(NS(=O)(=O)c3cc([N+](=O)[O-])c(C)c([N+](=O)[O-])c3)c2)nn1,.,.,.,57,.,.
COCCNC(=O)C(c1ccc(F)cc1)N(Cc1ccccc1)C(=O)CCC(=O)Nc1ccccn1 (stereo not given),.,.,.,.,.,.
N#Cc1ccsc1NC(=O)COC(=O)CCCSc1nc2ccccc2s1,.,.,75.1,.,.,.
c1ccc(Sc2ncnc3ccccc23)cc1,.,.,.,.,.,.
CC(=O)NC(Cc1ccccc1C)C(=O)NC1CCN(c2c3c(nc4ncnn24)CCC3)CC1 (stereo not given),.,/,39,.,.,.
O=C(CCCN1C(=O)/C(=C/c2ccc3c(c2)OCO3)SC1=S)Nc1cccc(C(=O)O)c1,.,.,.,51,.,.
O=C(O)CCCCCCCCCCCc1ccccc1,.,.,.,36,.,.
COc1ccccc1NC(=O)CN1CCN(C(=O)c2ccco2)CC1,.,.,27,.,.,.
O=C1c2ccccc2C(=O)N1Cc1ccco1,.,.,.,.,.,.
COc1ccc(NC(=O)c2c[nH]n3c(=O)cc(C4CCN(C(=O)OC(C)(C)C)CC4)nc23)cc1Cl,.,.,39,.,.,.
Cc1nc(CCNC(=O)C2CCC(=O)N(CCc3cccc(F)c3)C2)sc1C (stereo not given),.,.,.,.,.,.
CC1=CC(=O)C(C2CCCCC2)=C/C1=N\OS(=O)(=O)c1ccccc1,.,/,.,/,.,/
Cc1ccc(NC(=O)CSC2=C(C#N)C(c3ccco3)CC(=O)N2)cc1 (stereo not given),.,.,.,.,.,.
O=C(Nc1ccc(Cl)cc1)C1CCCN1S(=O)(=O)c1cccc2cccnc12 (stereo not given),.,/,.,.,.,/
CCCc1cc(=O)[nH]c(SCC(=O)NC2(C#N)CCCCC2)n1,.,.,27,.,.,.
c1ccc(Oc2cc(-n3cncn3)ncn2)cc1,.,.,.,.,.,.
Cc1ccc(N=C2NC(=O)/C(=C/c3cccn3C)S2)cc1,.,.,.,.,.,.
SMILES,LEDGF integ inh,DNMT1 block,UHRF1 MBD2 ctr,rCAG binder,MBD2 DNA inh,PG9 Ab binder
Cc1ccc(S(=O)(=O)N2C[C@H]3N(C(=O)OC(C)C)N(C(=O)OC(C)C)C[C@H](OC(=O)NCc4ccccc4F)[C@@]3(O)C2)cc1,.,.,22,.,.,.
CC1(C(=O)Nc2ccc(Cl)c(Cl)c2)CCN1C(=O)C1CCCCC1 (stereo not given),.,.,22,.,.,.
COc1ccc(C)cc1NC(=O)NC1CCN(Cc2ccccc2)CC1,.,.,.,.,.,.
O=C(CCNS(=O)(=O)c1ccc(Br)cc1)N1CCCCCCC1,.,.,.,.,.,.
O=C(NC1CCCC1)c1ccccc1OCc1ccccc1,.,.,39.1,.,.,.
Cc1coc2c1C(=O)C(=O)c1c-2ccc2c(C)cccc12,/,95.1,/,/,/,/
CN(C)S(=O)(=O)c1ccc(NC(=O)Cn2nc(-c3ccc4c(c3)OCCO4)ccc2=O)cc1,.,.,.,.,.,.
CC1(C(=O)O)CCCN(C(=O)C2(c3ccc(Cl)cc3)CCCC2)C1 (stereo not given),.,.,.,.,.,.
O=C(c1cccc(F)c1)n1ccc2ccc(-c3ccc4ccn(Cc5ccccc5)c4c3)cc21,.,/,.,.,.,/
CCOC(=O)C1CCCN(C(=O)c2cc(F)ccc2C)CC1 (stereo not given),.,.,.,.,.,.
C=CCn1c(SCc2c(C)noc2C)nc2cc(C(=O)O)ccc2c1=O,.,.,.,.,.,.
COc1ccc(N=C2S/C(=C\c3ccc(OC(C)C(=O)O)c(OC)c3)C(=O)N2CCc2c[nH]c3ccccc23)cc1 (stereo not given),.,.,.,49.0,.,.
CC(C)c1ccc(CN2CC(C(=O)Nc3ccccc3)CC2=O)cc1 (stereo not given),.,.,27,.,.,.
CN1c2ccccc2C(O)=C(C(=S)Nc2ccccc2)S1(=O)=O,.,.,.,.,.,.
COc1cc(/C=C(/C#N)C(=O)Nc2ccccc2)ccc1OCc1ccc(C(=O)O)cc1,.,.,.,40,.,.
Cc1cc(C)cc(NC(=O)CN(C)CC(=O)N(CC(C)C)c2c(N)n(CC(C)C)c(=O)[nH]c2=O)c1,.,.,.,.,.,.
CN(CCc1cnn(C)c1)C(=O)CCc1nnc(CCCc2ccccc2)o1,.,.,47.6,.,.,.
COc1cccc(NC(=O)Nc2nc3ncccn3c2-c2ccc(C)cc2)c1,.,/,.,.,.,/
Oc1cc2c(cc1O)[C@H]1c3ccc(O)c(O)c3OC[C@@]1(O)C2,83,.,.,.,.,.
COC(=O)[C@H]1CN(C(=O)c2ccccc2)C(=O)N1,.,.,.,.,.,.
CN1Cc2nnn(CC3CCCCC3)c2-c2ccccc2S1(=O)=O,.,/,.,.,.,/
O=C(O)c1ccc(N=N/C(=N\Nc2ccc(C(=O)O)cc2)c2ccccc2)cc1,.,.,.,76,.,.
O=C(CN1C(=O)NC2(CCCCC2)C1=O)N1CCN(S(=O)(=O)/C=C/c2ccccc2)CC1,.,.,.,.,.,.
CN(C)c1ccc(Cc2cc3c(O)ccc(O)c3cc(Cc3ccc(N(C)C)cc3)c2=O)cc1,63,81,51,76,35,.

# Compound activity as filed in PubChem.
